AmpC inh detg – AmpC beta-lactamase inhibition with detergent present | Potency, µM (doses to about 114 µM), for inactives: top-dose activity change, negative = inhibition, actives largely listed as inhibitors | AmpC hydrolysis of nitrocefin, absorbance 480 nm, 0.01% Triton | P00811 | hit rate 0.041% among 370,000;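 also: 0% = no-compound wells and -100% = no-enzyme wells; nearly all actives have a fitted effect of over 25% in size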
Target sequence (P00811 whole entry, looked up): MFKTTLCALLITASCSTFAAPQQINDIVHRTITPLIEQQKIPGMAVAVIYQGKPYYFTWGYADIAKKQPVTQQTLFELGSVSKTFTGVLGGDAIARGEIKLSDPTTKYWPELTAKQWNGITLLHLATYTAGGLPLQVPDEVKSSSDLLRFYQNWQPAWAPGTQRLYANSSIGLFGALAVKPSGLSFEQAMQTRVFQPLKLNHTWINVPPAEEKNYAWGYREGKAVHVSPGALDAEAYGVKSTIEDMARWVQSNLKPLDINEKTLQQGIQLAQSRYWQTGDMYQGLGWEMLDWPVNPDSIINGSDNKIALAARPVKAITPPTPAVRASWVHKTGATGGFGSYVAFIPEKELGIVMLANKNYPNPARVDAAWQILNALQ
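20 mM phosphate pH 7.0 + 0.01% (detergent screen) or 0.0001% Triton X-100; 5.3 nM AmpC reagent; cpd preinc 15 min RT; nitrocefin (800 uM stock) to start; A480 q20 s × 4 min; Activity was normalised to no-enzyme and no-compound control wells.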
AmpC no deterg – AmpC beta-lactamase inhibition without detergent; P00811; AmpC nitrocefin hydrolysis, absorbance 480 nm, 0.0001% Triton; Potency, µM (doses to about 57.1 µM), inactives show top-dose activity change, negative = inhibition, hits mostly inhibitors; hit rate 0.52% among 330,000;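 also: plate controls were no compound for no effect and no enzyme for full effect; nearly all actives have a fitted effect of over 20% in size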
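AmpC (5.3 nM in the dispensed reagent) in 20 mM phosphate pH 7.0 with 0.01% (detergent screen) or 0.0001% Triton X-100 was preincubated with compounds for 15 min at room temperature. Nitrocefin was then added from an 800 uM solution, and hydrolysis was followed at 480 nm.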
Pf growth 96h – inhibits malaria parasite growth, 96 h. Potency, µM (doses to about 28.7 µM), for inactives: at the top dose activity change, negative = inhibition, hits mostly inhibitors. P. falciparum luciferase reporter growth, 96 h. hit rate 6.9% among 320,000; also: % is scaled to controls: 0 for no effect and ±100 for the full control effect
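Luminescence readout: decreased luciferase signal marks inhibited growth of reporter-expressing P. falciparum in infected red cells (2% hematocrit, 0.05% parasitemia final), exposed to compound two generations (96 h, 37 C, 5% CO2).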
Sm TGR inh – blocks Schistosoma mansoni thioredoxin glutathione reductase; Potency, µM (top dose mostly 114 µM), inactives show at the top dose activity change, negative = inhibition, most hits filed as inhibitors; hit rate 3% among 360,000; purified TGR, DTNB reduction, TNB absorbance 405 nm; Q962Y6; also: % is scaled to controls: 0 for no effect and ±100 for the full control effect; nearly all actives have a fitted effect of over 60% in size
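TGR 20 nM + NADPH 100 uM (dispensed conc.), cpd preinc 15 min RT; start with NADPH (500 uM addition) then DTNB (15 mM addition). Kinetic TNB absorbance, 405 nm filter. Four-parameter Hill fit across titration.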
SARS PLpro yeast – inhibitors of SARS-CoV papain-like protease in yeast; S. cerevisiae expressing SARS-CoV PLpro, growth rescue; Potency, µM (doses to about 32.9 µM), for the others: at the top dose activity, positive = growth rescue, most hits filed as activators; hit rate 0.19% among 330,000; calls by dose curve; also: 0% is about no effect; nearly all actives have a fitted effect of over 55% in size
Pf growth 48h – P. falciparum growth inhibition at 48 hours (one generation) | P. falciparum luciferase growth in erythrocytes, 48 h | Potency, µM (top dose mostly 28.7 µM), without a hit: at the highest dose activity change, negative = inhibition, actives largely listed as inhibitors | hit rate 5.9% among 310,000 | AID 504832; also: % is scaled to controls: 0 for no effect and ±100 for the full control effect
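In quantitative HTS format, infected erythrocytes bearing luciferase-reporter parasites were treated for a single generation at 37 C. Luminescence after adding detection reagent served as the growth measure.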
Active calls of the source: *; ? = inconclusive; / = not tested or not shown; [ ] = another dose, or the depositor's remark. In the library only some 12% were active in any assay of this set; here they are far more common. Unless noted, calls follow the shape of the dose curve; as a rule, active = well fitted curve in the direction sought with a large enough effect; inconclusive = small, poorly fitted or top-dose-only effect, or another doubt; inactive = no such curve, though single readings can be large; an effect the other way counts as inactive or inconclusive. Potency is read from the fitted curve at half-maximal effect.

SMILES	AmpC inh detg	AmpC no deterg	Pf growth 96h	Sm TGR inh	SARS PLpro yeast	Pf growth 48h
COc1ccc(-c2cc(C(=O)N/N=C(\C)c3cccnc3)c3cc(C)ccc3n2)cc1OC	5.5%	32.6%	?	-24.1%	16.8%	?
Cc1ccc(/C=C/C(=O)Nc2ccc([N+](=O)[O-])cc2)o1	1.2%	-22.3%	-3.1%	15.8µM*	1.7%	-5.1%
CCC(C)NS(=O)(=O)c1ccc(OCC(=O)NCc2ccc(OC)cc2)cc1 (stereo not drawn)	4.1%	-3.4%	69.3%[5.75 µM]	6.4%	2.5%	?
CC1Oc2ccccc2C=C1/C=N/NC(=O)c1ccccc1O (stereo not drawn)	1.5%	-40.0%	?	-11.0%	-18.9%	3.7µM*
O=C1NC2=C(C(=O)CCC2)C(c2cccc([N+](=O)[O-])c2)N1 (stereo not drawn)	-13.1%	-18.7%	?	0.0%	2.6%	-6.0%
Cc1ccc(C)c(CN2C(=O)c3ccccc3S(=O)c3ccc(C(=O)NCc4ccco4)cc32)c1 (stereo not drawn)	0.1%	/	/	-2.5%	/	/
COc1ccc(Cl)cc1NC(=O)c1cn(C2CCCC2)c(=O)c2c1c1ccccc1n2C	13.7%	/	/	4.8%	/	/
CO	/	/	4.4%	/	/	-2.2%
CC(C)Oc1ccc(CNC(=O)C2CCN(C(=O)N3CCOc4ccc(Cl)cc43)CC2)cc1	4.6%	/	/	-8.9%	/	/
CCN(CCn1cccn1)C(=O)c1cccc(OC2CCN(S(C)(=O)=O)CC2)c1	-2.5%	22.3%	10.4µM*	10.8%	?	88.4%
Cc1ccc(Oc2ccc(-c3nnc(-c4ccccc4)o3)cc2[N+](=O)[O-])cc1C	-15.4%	-24.8%	20.7%	-12.7%	0.1%	15.0%
CC(C)C[C@H](NC(=O)c1nc[nH]c1C(=O)NCCCCCNC(=O)OC(C)(C)C)C(=O)OCc1ccccc1	9.3%	40.2%	9.28µM*	-14.8%	-0.6%	?
O=c1[nH]cc(S(=O)(=O)Nc2ccc3c(c2)OCO3)c(=O)[nH]1	-19.4%	-12.9%	23.4%	-6.7%	-1.6%	7.3%
Cc1ccc(C(=O)Nc2ccc(C(=O)N/N=C/c3ccc(C)o3)cc2)cc1	-2.3%	?	-7.2%	-30.3%	1.5%	?
C=CCCN(C1CCCC1)S(=O)(=O)c1ccccc1Br	10.0%	-15.7%	14.7µM*	2.0%	-3.7%	?
CC1CCN(C(=O)C(=O)c2cn(CC(=O)N3CCCCCC3)c3ccccc23)CC1	-6.6%	70.8%	?	-18.4%	-4.0%	?
O=C(c1ccccc1CCc1ccccc1)N1CCOCC1	2.1%	10.7%	/	-6.1%	2.2%	-8.2%
Cc1cc(C)cc(NCc2ccncc2)c1	-2.7%	-10.0%	?	3.2%	2.8%	12.7%
COc1ccc(Cl)cc1NC(=O)C(C)N(C)Cc1cccc(Cl)c1Cl (stereo not drawn)	?	-25.6%	6.57µM*	3.0%	-4.1%	11.7µM*
CC(=O)NC(N(C#N)c1nc(Cl)nc(N(C)C)n1)C(Cl)(Cl)Cl (stereo not drawn)	-0.5%	-10.2%	46.1%	39.8µM*	0.1%	13.0%
Cc1cccc(Nc2nnc(SC(C)C(=O)NC3CC3)s2)c1 (stereo not drawn)	-23.5%	-22.1%	10.4µM*	-0.6%	19.5%	13.1µM*
CCNC(=O)O/N=C(\C)c1sc(-c2ccc(Cl)cc2)nc1C	0.7%	15.0%	244.5%	23.0%	-19.9%	180.4%
C/C(=N\Nc1ccc(C(=O)c2c(C)cc3ccccn23)cc1[N+](=O)[O-])c1ccc(O)cc1	-2.3%	-16.3%	?	-0.4%	0.3%	9.28µM*
CCn1ncc(Cl)c1C(=O)Nc1cc(Cl)ccc1Cl	0.5%	/	/	12.5%	/	12.2%
Cc1ccc2c(CSc3nc4nc(C)cc(C)n4n3)cc(=O)oc2c1	10.4%	88.0%	?	0.3%	-3.2%	?
SMILES	AmpC inh detg	AmpC no deterg	Pf growth 96h	Sm TGR inh	SARS PLpro yeast	Pf growth 48h
O=C(NC1CC2CCCC(C1)N2CC(=O)N1CCCc2ccccc21)C1CCCCC1 (stereo not drawn)	?	-9.2%	14.7µM*	-7.0%	23.2%	-8.6%
COc1ccc(N(CC(=O)NC2CCCC2)C(=O)Cn2nnc(-c3ccc(C)cc3)n2)cc1OC	-12.1%	-0.9%	10.4µM*	1.9%	5.1%	?
CCS(=O)(=O)N1CCC(C(=O)Nc2cc(C)ccc2O)CC1	-4.7%	-21.0%	11.7µM*	-1.8%	7.1%	-5.9%
CC(C)(C)OC(=O)CNC(=O)c1[nH]cnc1C(=O)Nc1ccc(CNC(=O)OC(C)(C)C)cc1	5.2%	145.2%	13.1µM*	13.1%	7.3%	13.1µM*
Cc1ccc(-n2ncc3c(N4CCCCC4)ncnc32)cc1Cl	-6.9%	/	/	-2.5%	/	/
CCc1ccc(C2CC(=O)c3c([nH]c(C(=O)OC4CCC(C)CC4)c3C)C2)cc1 (stereo not drawn)	17.2%	/	/	1.5%	/	/
COc1ccc(S(=O)(=O)N(C)C)cc1NCC(=O)Nc1ccc(F)cc1F	-11.6%	-14.7%	?	0.8%	-9.3%	?
COc1ccc(-c2noc(CNC(=O)c3ccc4c(c3)OCO4)n2)cc1OC	-1.6%	3.6%	4.7%	2.2%	1.1%	10.3%
CCCC(=O)C1=C(c2cccc(OC)c2)N(C(=O)CCC)n2c(C)nnc2S1	3.9%	/	/	3.2%	/	/
N#CC1=C(SCC(=O)Nc2ccccc2)NC(=O)CC1c1ccc(O)cc1 (stereo not drawn)	?	-25.8%	5.86µM*	4.5%	-0.2%	/
Cc1ccc(S(=O)(=O)Nc2cccc(-c3ccc(N4CCCCCC4)nn3)c2)cc1C	-11.8%	-58.6%	13.1µM*	-28.2%	2.6%	22.0%
O=C(CSc1nc2c([nH]c3ccccc32)c(=O)n1-c1cccc(Cl)c1)c1ccccc1	4.0%	/	/	4.8%	/	/
COc1ccc(C2=NN3C(C2)c2ccccc2OC3c2cccs2)cc1 (stereo not drawn)	4.1%	-25.1%	?	?	-0.7%	70.3%
O=C(Cc1cccs1)Nc1ccc(Cl)c(S(=O)(=O)N2CCOCC2)c1	-10.2%	-30.0%	?	0.6%	0.6%	10.4µM*
Nc1ncnc2c1ncn2[C@@H]1O[C@H](CNCc2ccc(-n3cccn3)cc2)[C@@H](O)[C@H]1O	/	-10.6%	/	/	-1.1%	/
CCC(C)(C)NC(=O)C(c1ccc(C)cc1)N(CC1CCCO1)C(=O)CCC(=O)Nc1ccccn1 (stereo not drawn)	-2.9%	74.0%	11.7µM*	1.6%	1.5%	?
COCc1cc(=O)n2[nH]c(N)nc2n1	-5.1%	-3.6%	?	-18.0%	1.6%	10.4µM*
CC1(C(=O)O)CCC(C(=O)N2CCOCC2)C1(C)C (stereo not drawn)	-1.9%	-1.8%	/	-0.3%	-5.8%	0.0%
CCc1cc(=O)oc2c(CN3CCCC3)c(O)c(Cl)cc12	?	-23.7%	/	-22.7%	3.9%	17.0%
CCOC(=O)c1cc(-c2ccccc2)n(CCC(=O)N2CCN(c3ccccc3OC)CC2)c1C	5.3%	328.4%	?	-1.8%	-29.7%	9.28µM*
CCOc1ccccc1N=C1SC(CC(=O)Nc2ccc(OC)cc2OC)C(=O)N1CCC1=CCCCC1 (stereo not drawn)	-2.2%	-20.1%	4.15µM*	-7.9%	5.7%	?
CCOC(=O)c1[nH]c(C)c(CN(CCc2ccccc2)C(=O)CCC(=O)O)c1C	-11.2%	-14.4%	4.15µM*	7.2%	-0.1%	-35.4%
